# Assay outcomes (PubChem)
# Compounds with a hit are over-represented: about 18% of the library has one in this group of screens.
# CtBP-E1A blk – qHTS Assay for Inhibitors of the CtBP/E1A Interaction. CtBP / adenovirus E1A interaction (AlphaScreen). AlphaScreen GST-E1A/His-CtBP binding, 1536-well; hits give low values. activity change, % (concentration not given with the values). hit rate 0.49% among 340,000; in the data active = activity change below about -65%; inconclusive = mostly about -30% to -63%
#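 Homogeneous bead-based format: GST-tagged E1A captured on glutathione donor beads, His-tagged CtBP on nickel acceptor beads; compounds precede bead addition by 2 h at 37 °C.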
# TDP1 cell noCPT – qHTS for Inhibitors of human tyrosyl-DNA phosphodiesterase 1 (TDP1): qHTS in cells in absence of CPT; DT40 Tdp1-/- hTDP1 cells, no CPT, ATP luminescence, 48 h; Potency, µM (titrated, usually from 46.2 µM), without a hit: top-dose activity change, negative = growth inhibition, usual class: inhibitors; hit rate 15% among 420,000; AID 686978, 2013; also: potency is read from the fitted curve at half-maximal effect; nearly all actives have a fitted effect of over 55% in size
#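 DT40 Tdp1-/-;hTDP1 cells, no CPT (DMSO vehicle only), 400 cells/well; compounds pin-transferred; ≥48 hr, 37 °C; CellTiter-Glo 30 min RT dark, luminescence read.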
# DT40 TDP1 CPT – qHTS for Inhibitors of human tyrosyl-DNA phosphodiesterase 1 (TDP1): qHTS in cells in presence of CPT | chicken DT40 Tdp1-/-;hTDP1 cells + 20 nM CPT, ATP luminescence, 48 h | Potency, µM (doses to about 46.2 µM), without a hit: at the highest dose activity change, negative = growth inhibition, actives largely listed as inhibitors | hit rate 12% among 420,000; also: potency is read from the fitted curve at half-maximal effect; nearly all actives have a fitted effect of over 55% in size
#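 Chicken DT40 Tdp1-/- cells complemented with human TDP1, 400 cells/well, exposed to compounds plus 20 nM camptothecin for at least 48 h at 37 C; viability read as ATP content by CellTiter-Glo luminescence.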
# IL-1B inflam inh – qHTS for Inhibitors of Inflammasome Signaling: IL-1-beta AlphaLISA Primary Screen. activity change, % at 57.5 µM. AID 743279, 2014. THP-1 LPS/ATP IL-1B secretion, AlphaLISA, 16 h; hits give low values. hit rate 4.7% among 360,000; in the data active = activity change below about -50%; inconclusive = mostly about -30% to -49%
#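 THP-1 cells pretreated 1 hr with compounds (up to 57.5 uM final), then stimulated with LPS (250 ng/mL final) plus ATP (1.25 mM final); secreted IL-1B measured by AlphaLISA after 16 hr, decreased signal indicating inhibition.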
# TDP1 block – qHTS Assay for Inhibitors of Tyrosyl-DNA Phosphodiesterase (TDP1); Tyrosyl-DNA phosphodiesterase 1 (Homo sapiens), Q9NUW8; recombinant TDP1, AlphaScreen DNA substrate cleavage; Potency, µM (doses to about 130 µM), for inactives: top-dose activity change, negative = inhibition, actives largely listed as inhibitors; AID 485290, 2010; hit rate 0.28% among 350,000; also: potency is read from the fitted curve at half-maximal effect; nearly all actives have a fitted effect of over 40% in size
#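 AlphaScreen read-out: signal falls as enzyme removes the 3' tyrosine-FITC from a 5'-biotinylated DNA oligo (15 nM, 5 min, RT). Enzyme was E. coli-made recombinant Tdp1 at 1 nM, exposed to compound for 15 min beforehand; beads 10 ug/ml, 10 min.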
# Six1-Eya2 inh – qHTS Assay for Inhibitors of the Six1/Eya2 Interaction. Homeobox protein SIX1 (Homo sapiens) + Protein phosphatase EYA2 (Homo sapiens), …. AlphaScreen GST-Six1/His-Eya2 binding, biochemical; hits give low values. activity change, % (concentration not given with the values). hit rate 0.56% among 360,000. AID 651725, 2012; in the data active = activity change below about -65%; inconclusive = mostly about -30% to -63%
# Target sequence (O00167 whole entry, looked up): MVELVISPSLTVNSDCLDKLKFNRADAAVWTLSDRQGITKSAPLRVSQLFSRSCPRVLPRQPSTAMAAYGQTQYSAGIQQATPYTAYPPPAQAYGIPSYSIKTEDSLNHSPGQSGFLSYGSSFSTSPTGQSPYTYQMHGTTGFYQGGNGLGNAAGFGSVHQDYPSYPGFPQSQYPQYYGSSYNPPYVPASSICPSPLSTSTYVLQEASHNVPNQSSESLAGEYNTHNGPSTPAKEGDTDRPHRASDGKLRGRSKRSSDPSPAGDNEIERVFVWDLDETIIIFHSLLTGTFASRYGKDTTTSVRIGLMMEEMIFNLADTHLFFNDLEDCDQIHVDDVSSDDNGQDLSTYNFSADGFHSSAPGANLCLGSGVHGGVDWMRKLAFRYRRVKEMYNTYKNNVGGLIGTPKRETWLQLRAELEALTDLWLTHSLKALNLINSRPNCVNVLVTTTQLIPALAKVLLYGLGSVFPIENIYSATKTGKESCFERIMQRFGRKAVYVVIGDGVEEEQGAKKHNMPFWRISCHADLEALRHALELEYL
# Target sequence (Q15475 whole entry, looked up): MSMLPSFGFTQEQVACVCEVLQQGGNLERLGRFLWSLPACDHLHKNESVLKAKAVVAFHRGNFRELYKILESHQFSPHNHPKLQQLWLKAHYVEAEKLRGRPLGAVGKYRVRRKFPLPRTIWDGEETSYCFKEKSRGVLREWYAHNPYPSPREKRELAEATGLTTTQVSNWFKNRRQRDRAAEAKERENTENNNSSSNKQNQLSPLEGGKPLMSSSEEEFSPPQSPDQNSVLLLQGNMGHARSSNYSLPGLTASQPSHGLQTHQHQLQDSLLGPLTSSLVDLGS
#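 AlphaScreen with GST-Six1 and His-Eya2 (5X mix: 250 nM and 500 nM), glutathione donor and nickel acceptor beads; buffer 50 mM Tris pH 8.0, 300 mM NaCl, 1 mM TCEP; 1 h at 37 C in the dark.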
# Starred values were filed as active, the others as inactive; ? = inconclusive; . = not tested or not shown; ! = a repeat was not active; [ ] = another dose, or the depositor's remark. Unless noted, calls follow the shape of the dose curve; as a rule, active = well fitted curve in the direction sought with a large enough effect; inconclusive = small, poorly fitted or top-dose-only effect, or another doubt; inactive = no such curve, though single readings can be large; an effect the other way counts as inactive or inconclusive. % is scaled to controls: 0 for no effect and ±100 for the full control effect.
SMILES,CtBP-E1A blk,TDP1 cell noCPT,DT40 TDP1 CPT,IL-1B inflam inh,TDP1 block,Six1-Eya2 inh
O=C(N/N=C/c1cc(Cl)cc([N+](=O)[O-])c1O)c1cc(-c2ccccn2)nc2ccccc12,20,15µM*,6.5µM*,131,.,-11
CCCCCc1ccc(OCCOCCn2c[n+](C)c3ccccc32)c(CCCCC)c1,.,2.1µM*,2.3µM*,-94*,6%,-2
Cc1ccc(CNC(=O)CSCC(=O)O)cc1,-1,0%,9%,11,7%,6
FC(F)(F)c1cccc(-c2nnc(-c3ccccc3)c(N3CCOCC3)n2)c1,-5,16µM*,18µM*,-26,1%,-5
COc1ccc(C(=O)NC(=S)Nc2ccc(Cl)c(C(=O)O)c2)cc1,-2,-2%,-11%,4,-3%,7
COc1ccc(C(=O)NNC2=C(C(=O)C(F)(F)F)CCC2)cc1,-1,1.3µM*,0.73µM*,131,9%,3
COc1cc(OC)c(NC(=O)Nc2ccc3c(c2)N(C)C(=O)c2ccccc2S3)cc1Cl,.,5.8µM*,5.8µM*,.,6%,.
O=C(/C=C/c1ccc(Cl)cc1Cl)n1cccn1,-20,?,?,-61*,4%,-3
CCN1C(=O)CC(C(C)C)N(C2CCCC2)c2nc(Nc3ccc(C(=O)NC4CCN(C)CC4)cc3OC)ncc21 (stereo unspecified),-7,?,?,-74*,.,-1
Cc1cccc(CCNC(=O)CCS(=O)(=O)c2ccc3nc(C)sc3c2)c1,0,-16%,5%,-4,.,-1
O=[N+]([O-])c1cc(-c2csc(NCCc3nc4cc(Cl)c(Cl)cc4n3CCCO)n2)ccc1Cl,-14,?,16µM*,?,.,-12
Cc1ccc(SC[C@H](c2ccccc2)N2CCN(CC(C)C)CCC2=O)cc1,1,12µM*,16µM*,-6,-2%,5
O=C(NCc1ccccc1F)C(=O)NCC1CCCN1S(=O)(=O)c1ccccc1 (stereo unspecified),1,?,?,-4,.,-4
CN(CC1CCCO1)S(=O)(=O)c1ccc(C(=O)NCc2ccccc2)cc1 (stereo unspecified),2,?,?,23,3%,3
CC1(C)C2CCC1(C)C(Nc1ccccc1)C2 (stereo unspecified),5,2%,?,21,6%,5
O=C(Cc1ccc(S(=O)(=O)N2CCOCC2)s1)Nc1ccccc1Br,.,-5%,-4%,11,-8%,-3
CC(=O)Nc1ccc(N=Cc2c(O)ccc3ccccc23)cc1,.,10%,-1%,18,7%,1
O=C(OCc1ccccc1)N1CCC2CC1c1cc(N3CCN(C(=S)NCCc4ccccc4)CC3)ccc12 (stereo unspecified),-14,?,?,-24,.,-18
O=C(O)c1ccc(S(=O)(=O)NC2CCCCC2)cc1,-7,-1%,-17%,1,5%,2
Cc1ccc(-c2ccc(CCC(=O)O)n2-c2cccc(C)c2C)cc1,.,-20%,-15%,.,.,.
O=C(CNc1cccc(C(F)(F)F)c1)Nc1cccc(S(=O)(=O)N2CCCC2)c1,-6,-71%,13µM*,?,0%,-1
CN(CC(=O)Nc1ccc(F)c(F)c1F)C(=O)CCc1nc2sc3c(c2c(=O)[nH]1)CCCC3,-5,?,-1%,31,0%[0.505 µM],-6
COc1ccc(NC(=S)N(CCCN2CCC(C)CC2)Cc2cccs2)cc1,-6,?,-10%,-51*,-9%,-5
